Reference: PubChem BioAssay (Tox21)
Results filed as inconclusive are left out. Activity calls are given as the source filed them. Unless noted, calls follow the shape of the dose curve; as a rule, active = well fitted curve in the direction sought with a large enough effect in the repeat runs; inconclusive = weak or mixed curves; inactive = no such curve, though single readings can be large; an effect the other way counts as inactive or inconclusive.

Assays:
[1] = qHTS assay for small molecules that induce genotoxicity in human embryonic kidney cells expressing luciferase-tagged ATAD5 (AID 651632); also: nearly all actives have a fitted effect of over 15% in size
Outline: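 A rise in luciferase signal from ATAD5-tagged HEK293T cells marks genetic stress. Cells were exposed to compounds for 16 hr at 37C, 5% CO2, then luciferase was quantified after a 30 min room-temperature incubation with Amplite.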

[2] = qHTS assay for small molecule agonists of the p53 signaling pathway - cell viability (AID 651633; calls by dose curve; also: nearly all actives have a fitted effect of over 30% in size; also: potency is read from the fitted curve at half-maximal effect)
Outline: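 p53RE-bla cells, seeded at 4,000 per well and rested 5 h at 37 C/5% CO2, received compounds in DMSO for 16 h at 37 C. CellTiter-Glo was then added, and luminescence was read after 30 min at room temperature to gauge cytotoxicity.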

[3] = qHTS assay for small molecules that induce genotoxicity in human embryonic kidney cells expressing luciferase-tagged ATAD5 - cell viability (AID 651634; calls by dose curve; also: nearly all actives have a fitted effect of over 25% in size; also: potency is read from the fitted curve at half-maximal effect)
Outline: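 Cytotoxicity counter-readout: after 15.5 hr compound treatment at 37C, live-cell protease activity in ATAD5-luciferase HEK293T cells measured by CellTiter-Fluor fluorescence, 30 min development at 37C.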

[4] = qHTS assay for small molecule disruptors of the mitochondrial membrane potential - cell viability (AID 720634; calls by dose curve;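 also: human HepG2 liver cancer cells; series mostly up to about 83 µM; nearly all actives have a fitted effect of over 20% in size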)
Outline: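 Cytotoxicity was quantified from ATP content by CellTiter-Glo luminescence in the same wells as the MMP dye read-out. HepG2 (2,000 cells/well) were plated overnight and exposed to compounds for 1 hr at 37 C.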

[5] = qHTS assay for small molecule disruptors of the mitochondrial membrane potential (AID 720635); also: potency is read from the fitted curve at half-maximal effect
Outline: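 HepG2 cells (2,000/well) attached overnight at 37C, then took compound for 1 hr at 37C, 5% CO2. Mito-MPS dye was added for 30 min; fluorescence was read at 490/535 nm (monomers) and 540/590 nm (aggregates).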

[6] = qHTS assay to test for compound auto fluorescence at 590 nm (red) in HepG2 cells (AID 720674)
Outline: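 Compound auto-fluorescence is scored relative to Rose Bengal sodium, measured at 540/590 nm in live HepG2 cultures after 1 hr compound contact (37 C, 5% CO2).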

[7] = qHTS assay to test for compound auto fluorescence at 590 nm (red) in HEK293 cells (AID 720679)
Outline: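 Intensity at 540nm excitation and 590nm emission is reported as Rose Bengal sodium-equivalent autofluorescence. Measurements followed overnight exposure (37C, 5% CO2) of HEK293 cells, 2,000 per well, to 23 nL compound.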

[8] = qHTS assay to test for compound auto fluorescence at 460 nm (blue) in HEK293 cell free culture (AID 720681)
Outline: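 Test compounds were pinned into cell-free culture medium (DMEM with 10% FBS) and fluorescence was read directly at Ex/Em 405/460 nm. Signals were expressed as fluorescence equivalents of triamterene, with DMSO vehicle as control.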

[9] = qHTS assay to test for compound auto fluorescence at 535 nm (green) in HEK293 cell free culture (AID 720682)
Outline: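 Green-channel intensity (Ex/Em 485/535 nm) was recorded from compound-treated wells containing only DMEM with 10% FBS. Fluorescein provided the equivalency standard.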

[10] = qHTS assay to test for compound auto fluorescence at 590 nm (red) in HEK293 cell free culture (AID 720683)
Outline: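 Tox21 10K library compounds were pinned into cell-free DMEM with 10% FBS and fluorescence was read at excitation 540 nm. Activity is expressed as Rose Bengal sodium equivalency.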

[11] = qHTS assay to test for compound auto fluorescence at 590 nm (red) in HepG2 cell free culture (AID 720684)
Outline: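 Readout: intrinsic compound fluorescence at 590 nm emission after 540 nm excitation, scaled to Rose Bengal sodium. Matrix was cell-free MEM with 10% FBS; DMSO vehicle wells served as control.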

[12] = qHTS assay to test for compound auto fluorescence at 535 nm (green) in HepG2 cell free culture (AID 720686)
[13] = qHTS assay to test for compound auto fluorescence at 460 nm (blue) in HepG2 cells (AID 720687)
Outline: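 Cells (2,000/well in MEM with 10% FBS) attached overnight at 37 C, then were exposed to compound or DMSO for 1 hr at 37 C, 5% CO2. Fluorescence read at Ex/Em 405/460 nm, expressed as triamterene-equivalent signal.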

[14] = qHTS assay to identify small molecule antagonists of the glucocorticoid receptor (GR) signaling pathway - cell viability counter screen (AID 720693); also: nearly all actives have a fitted effect of over 55% in size; also: potency is read from the fitted curve at half-maximal effect
[15] = qHTS assay for identifying genotoxic compounds that show differential cytotoxicity against isogenic chicken DT40 cell lines with known DNA damage response pathways - wild type cell line (AID 743012); also: nearly all actives have a fitted effect of over 60% in size; also: potency is read from the fitted curve at half-maximal effect
Outline: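 Viability by ATP luminescence (CellTiter-Glo, 30 min RT) after 40 h compound treatment at 37 C/5% CO2, using 300 parental DNA repair-proficient DT40 cells per well.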

[16] = qHTS assay for identifying genotoxic compounds that show differential cytotoxicity against isogenic chicken DT40 cell lines with known DNA damage response pathways - Rev3 mutant cell line (AID 743014); also: nearly all actives have a fitted effect of over 55% in size; also: potency is read from the fitted curve at half-maximal effect
[17] = qHTS assay for identifying genotoxic compounds that show differential cytotoxicity against isogenic chicken DT40 cell lines with known DNA damage response pathways - Rad54/Ku70 mutant cell line (AID 743015); also: nearly all actives have a fitted effect of over 60% in size; also: potency is read from the fitted curve at half-maximal effect
[18] = qHTS assay to identify small molecule antagonists of the androgen receptor (AR) signaling pathway - cell viability counter screen (AID 743033; also: nearly all actives have a fitted effect of over 45% in size; also: potency is read from the fitted curve at half-maximal effect)
[19] = molecular target: Androgen receptor (Homo sapiens) (UniProt P10275); test: qHTS assay to identify small molecule antagonists of the androgen receptor (AR) signaling pathway (AID 743035; active = well fitted inhibition curve with a large enough effect in the signal ratio in the repeat runs, not every such curve was filed as active; the % refers to the signal ratio; also: potency is read from the fitted curve at half-maximal effect)
Sequence of Androgen receptor (Homo sapiens) (P10275 whole entry, looked up): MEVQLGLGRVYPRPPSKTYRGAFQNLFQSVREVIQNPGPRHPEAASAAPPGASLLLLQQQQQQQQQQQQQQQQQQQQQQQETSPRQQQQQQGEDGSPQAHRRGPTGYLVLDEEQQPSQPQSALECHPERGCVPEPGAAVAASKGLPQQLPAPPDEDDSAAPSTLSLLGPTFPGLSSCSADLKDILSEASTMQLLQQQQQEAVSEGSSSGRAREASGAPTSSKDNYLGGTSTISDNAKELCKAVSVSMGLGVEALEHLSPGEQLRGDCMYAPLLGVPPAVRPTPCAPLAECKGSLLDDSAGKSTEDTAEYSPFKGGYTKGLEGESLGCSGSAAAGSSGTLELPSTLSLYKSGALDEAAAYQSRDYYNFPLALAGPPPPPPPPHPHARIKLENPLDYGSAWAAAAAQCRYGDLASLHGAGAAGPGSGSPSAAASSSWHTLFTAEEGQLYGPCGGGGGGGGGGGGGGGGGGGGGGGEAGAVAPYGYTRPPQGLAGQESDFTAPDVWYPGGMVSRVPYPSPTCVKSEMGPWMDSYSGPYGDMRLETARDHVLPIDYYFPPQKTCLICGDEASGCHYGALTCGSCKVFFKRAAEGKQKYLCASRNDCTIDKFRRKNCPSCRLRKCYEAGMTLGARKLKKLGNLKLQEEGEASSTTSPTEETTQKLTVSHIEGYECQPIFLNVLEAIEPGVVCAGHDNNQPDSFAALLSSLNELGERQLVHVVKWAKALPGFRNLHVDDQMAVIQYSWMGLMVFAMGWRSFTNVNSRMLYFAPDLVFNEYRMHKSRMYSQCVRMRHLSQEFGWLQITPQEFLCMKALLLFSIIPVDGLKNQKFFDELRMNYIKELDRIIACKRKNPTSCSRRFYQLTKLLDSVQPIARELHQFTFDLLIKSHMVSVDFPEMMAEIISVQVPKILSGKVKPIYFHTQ
Outline: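 Antagonist mode: AR-bla HEK293 cells co-treated with test compounds and agonist R1881 for 16 h at 37C, 5% CO2. Beta-lactamase activity read as FRET fluorescence after 2 h room-temperature substrate loading.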

[20] = qHTS assay to identify small molecule antagonists of the thyroid receptor (TR) signaling pathway - cell viability counter screen (AID 743064); also: nearly all actives have a fitted effect of over 50% in size
Outline: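 In rat pituitary GH3.TRE-Luc reporter cells co-exposed to compound and 1 nM T3 for 23.5 h, cytotoxicity was assessed with CellTiter-Fluor in the same wells, read by fluorescence.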

[21] = qHTS assay to identify small molecule antagonists of the thyroid receptor (TR) signaling pathway (AID 743065); also: series mostly up to about 70 µM; nearly all actives have a fitted effect of over 55% in size
Outline: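 GH3.TRE-Luc rat pituitary cells carrying two TR response elements driving luciferase were plated for 4 h, given compound plus 1 nM T3 (final), and incubated 23.5 h at 37 C. ONE-Glo luminescence measured reporter inhibition; CellTiter-Fluor fluorescence tracked cytotoxicity.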

[22] = test system: thyroid hormone receptor (rat, GH3 cells); test: qHTS assay to identify small molecule agonists of the thyroid receptor (TR) signaling pathway (AID 743066; calls by dose curve)
[23] = qHTS assay to identify small molecule antagonists of the estrogen receptor alpha (ER-alpha) signaling pathway - cell viability counter screen (AID 743074; calls by dose curve; also: potency is read from the fitted curve at half-maximal effect; nearly all actives have a fitted effect of over 45% in size)
[24] = molecular target: Estrogen receptor (Homo sapiens) (UniProt P03372); test: qHTS assay to identify small molecule agonists of the estrogen receptor alpha (ER-alpha) signaling pathway (AID 743075; calls by dose curve)
Sequence of Estrogen receptor (Homo sapiens) (P03372 whole entry, looked up): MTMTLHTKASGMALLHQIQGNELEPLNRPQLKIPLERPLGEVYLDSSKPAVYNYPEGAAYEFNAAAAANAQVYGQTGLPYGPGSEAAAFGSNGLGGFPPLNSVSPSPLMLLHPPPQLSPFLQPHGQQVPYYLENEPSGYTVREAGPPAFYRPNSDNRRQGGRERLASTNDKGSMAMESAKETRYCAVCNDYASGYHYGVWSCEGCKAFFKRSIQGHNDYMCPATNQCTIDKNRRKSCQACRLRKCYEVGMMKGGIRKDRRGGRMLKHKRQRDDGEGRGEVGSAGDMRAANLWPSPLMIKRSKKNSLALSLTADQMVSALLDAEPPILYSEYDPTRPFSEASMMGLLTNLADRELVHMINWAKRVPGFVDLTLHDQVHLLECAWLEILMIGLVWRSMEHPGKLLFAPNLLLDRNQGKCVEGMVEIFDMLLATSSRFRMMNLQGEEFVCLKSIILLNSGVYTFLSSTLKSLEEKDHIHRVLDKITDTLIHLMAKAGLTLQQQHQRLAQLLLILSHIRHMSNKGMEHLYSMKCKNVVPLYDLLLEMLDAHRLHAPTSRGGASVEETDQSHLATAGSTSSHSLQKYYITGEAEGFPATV

[25] = qHTS assay to identify small molecule antagonists of the estrogen receptor alpha (ER-alpha) signaling pathway using the BG1 cell line - cell viability counter screen (AID 743081);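 also: compound given together with 17beta-estradiol as the ER stimulus; series mostly up to about 70 µM; nearly all actives have a fitted effect of over 45% in size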
Aromatase (Homo sapiens) = Aromatase (Homo sapiens) (UniProt P11511); test: qHTS assay to identify aromatase inhibitors (AID 743083); also: series mostly up to about 70 µM; nearly all actives have a fitted effect of over 55% in size
Sequence of Aromatase (Homo sapiens) (P11511 whole entry, looked up): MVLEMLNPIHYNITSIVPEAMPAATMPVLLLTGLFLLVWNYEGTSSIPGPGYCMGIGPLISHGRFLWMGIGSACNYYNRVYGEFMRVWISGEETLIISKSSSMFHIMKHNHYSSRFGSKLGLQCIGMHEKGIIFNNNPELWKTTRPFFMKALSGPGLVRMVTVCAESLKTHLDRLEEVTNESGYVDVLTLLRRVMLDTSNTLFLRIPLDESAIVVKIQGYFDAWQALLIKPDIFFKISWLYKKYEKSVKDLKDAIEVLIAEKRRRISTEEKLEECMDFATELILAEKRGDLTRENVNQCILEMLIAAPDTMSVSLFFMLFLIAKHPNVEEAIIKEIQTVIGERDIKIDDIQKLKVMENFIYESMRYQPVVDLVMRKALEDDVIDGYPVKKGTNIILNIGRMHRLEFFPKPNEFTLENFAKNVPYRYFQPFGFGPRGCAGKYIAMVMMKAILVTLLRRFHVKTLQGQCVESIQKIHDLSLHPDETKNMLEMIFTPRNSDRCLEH

[26] = qHTS assay to identify aromatase inhibitors - cell viability counter screen (AID 743084)
[27] = qHTS assay to identify small molecule that activate the aryl hydrocarbon receptor (AhR) signaling pathway - cell viability counter screen (AID 743086);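 also: HepG2 liver cells carrying the AhR DRE luciferase reporter; series mostly up to about 70 µM; nearly all actives have a fitted effect of over 45% in size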
Outline: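 HepG2-AhR-luc (HG2L7.5c1) cells, 4000/well, were preincubated 5 h at 37C, exposed to compound in qHTS format for 24 hr at 37C, then given CellTiter-Fluor for 30 min; viability was read as fluorescence in the reporter wells.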

[28] = molecular target: Acetylcholinesterase (Homo sapiens) (UniProt P22303); test: Acetylcholinesterase (AChE) small molecule antagonists: fluorescence cell-based qHTS assay (AID 1347398; calls by dose curve; also: potency is read from the fitted curve at half-maximal effect; nearly all actives have a fitted effect of over 50% in size); settings: Potency: AChE activity; outcome: AChE activity
Sequence of Acetylcholinesterase (Homo sapiens) (P22303 whole entry, looked up): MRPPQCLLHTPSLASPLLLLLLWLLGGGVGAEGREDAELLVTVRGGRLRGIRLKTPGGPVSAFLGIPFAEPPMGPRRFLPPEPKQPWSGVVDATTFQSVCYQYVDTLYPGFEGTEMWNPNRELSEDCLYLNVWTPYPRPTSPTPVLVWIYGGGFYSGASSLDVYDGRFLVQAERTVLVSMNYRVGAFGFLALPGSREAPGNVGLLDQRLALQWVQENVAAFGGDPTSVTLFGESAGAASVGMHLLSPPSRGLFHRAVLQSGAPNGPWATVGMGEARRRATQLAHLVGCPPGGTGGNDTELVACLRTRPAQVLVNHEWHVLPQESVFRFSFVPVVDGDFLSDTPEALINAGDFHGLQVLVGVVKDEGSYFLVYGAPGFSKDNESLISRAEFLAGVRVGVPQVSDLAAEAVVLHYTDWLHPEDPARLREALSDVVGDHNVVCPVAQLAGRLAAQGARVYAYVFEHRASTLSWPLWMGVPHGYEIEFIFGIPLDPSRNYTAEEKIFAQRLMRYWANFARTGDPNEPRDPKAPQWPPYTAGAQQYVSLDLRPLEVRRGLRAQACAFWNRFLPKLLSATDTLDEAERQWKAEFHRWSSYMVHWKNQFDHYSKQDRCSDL
Outline: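 Cellular AChE inhibition: SH-SY5Y cells treated with test chemical for 30 min at 37 C, then acetylthiocholine hydrolysis followed over 40 min at room temperature via thiocholine-reactive Thiolite Green fluorescence (490/520 nm).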

[29] = molecular target: Acetylcholinesterase (Homo sapiens) (UniProt P22303); test: Acetylcholinesterase (AChE) small molecule antagonists: enzyme-based qHTS assay with human liver microsomes (AID 1347399; calls by dose curve; also: nearly all actives have a fitted effect of over 60% in size); settings: Potency: qHTS inhibition; outcome: qHTS inhibition
Outline: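 Recombinant human AChE (50 mU/mL in the enzyme mix) and human liver microsomes (0.25 mg/mL final) were preincubated with compound and NADPH (0.25 mg/mL final) for 30 min at 37 C. Acetylthiocholine/DTNB was then added; thiocholine was read colorimetrically after 10 min at room temperature.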

[30] = qHTS assay for small molecule agonists of the p53 signaling pathway (AID 651631; calls by dose curve; also: nearly all actives have a fitted effect of over 15% in size)
Outline: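 We treat p53RE-bla HCT-116 cells with compounds for 16 h at 37 °C, add LiveBLAzer B/G FRET substrate for 2 h at room temperature, and measure fluorescence intensity.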

[31] = qHTS assay to identify small molecule antagonists of the androgen receptor (AR) signaling pathway using the MDA cell line - cell viability counter screen (AID 743041; also: nearly all actives have a fitted effect of over 45% in size)
Outline: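 qHTS viability read-out; MDA-kb2 AR-luc; R1881-stimulated; 16 h exposure at 37C, 0% CO2; CellTiter-Fluor, 30 min; fluorescence intensity.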

[32] = molecular target: Estrogen receptor (Homo sapiens) (UniProt P03372); test: qHTS assay to identify small molecule antagonists of the estrogen receptor alpha (ER-alpha) signaling pathway (AID 743069; active = well fitted curve in the direction sought with a large enough effect in the signal ratio in the repeat runs, not every such curve was filed as active; the % refers to the signal ratio)
Outline: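 Screening used a UAS-driven beta-lactamase reporter integrated into HEK293 cells expressing ER-alpha, stimulated with 17beta-estradiol alongside test compounds over 18 hr at 37C; signal came from LiveBLAzer B/G FRET fluorescence.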

[33] = molecular target: Estrogen receptor (Homo sapiens) (UniProt P03372); test: qHTS assay to identify small molecule agonists of the estrogen receptor alpha (ER-alpha) signaling pathway using the BG1 cell line (AID 743079); also: nearly all actives have a fitted effect of over 20% in size
[34] = qHTS assay to identify small molecule antagonists of the estrogen receptor alpha (ER-alpha) signaling pathway using the BG1 cell line (AID 743080; calls by dose curve;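 also: BG1 cells stimulated with 17beta-estradiol alongside compound; series mostly up to about 70 µM; nearly all actives have a fitted effect of over 25% in size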)
Outline: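 BG1Luc4E2, endogenous ER-alpha, 4xERE-luc; 5 d charcoal-stripped FBS, phenol red free; 24 h plating; cpd + 17beta-estradiol 21.5 h, 37 C/5% CO2; CellTiter-Fluor viability 30 min, then ONE-Glo luciferase 30 min RT.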

[35] = molecular target: Aryl hydrocarbon receptor (Homo sapiens) (UniProt P35869); test: qHTS assay to identify small molecule that activate the aryl hydrocarbon receptor (AhR) signaling pathway (AID 743085);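 also: HG2L7.5c1 human HepG2 liver cells with stably integrated DRE-driven firefly reporter; series mostly up to about 70 µM; nearly all actives have a fitted effect of over 15% in size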
Sequence of Aryl hydrocarbon receptor (Homo sapiens) (P35869 whole entry, looked up): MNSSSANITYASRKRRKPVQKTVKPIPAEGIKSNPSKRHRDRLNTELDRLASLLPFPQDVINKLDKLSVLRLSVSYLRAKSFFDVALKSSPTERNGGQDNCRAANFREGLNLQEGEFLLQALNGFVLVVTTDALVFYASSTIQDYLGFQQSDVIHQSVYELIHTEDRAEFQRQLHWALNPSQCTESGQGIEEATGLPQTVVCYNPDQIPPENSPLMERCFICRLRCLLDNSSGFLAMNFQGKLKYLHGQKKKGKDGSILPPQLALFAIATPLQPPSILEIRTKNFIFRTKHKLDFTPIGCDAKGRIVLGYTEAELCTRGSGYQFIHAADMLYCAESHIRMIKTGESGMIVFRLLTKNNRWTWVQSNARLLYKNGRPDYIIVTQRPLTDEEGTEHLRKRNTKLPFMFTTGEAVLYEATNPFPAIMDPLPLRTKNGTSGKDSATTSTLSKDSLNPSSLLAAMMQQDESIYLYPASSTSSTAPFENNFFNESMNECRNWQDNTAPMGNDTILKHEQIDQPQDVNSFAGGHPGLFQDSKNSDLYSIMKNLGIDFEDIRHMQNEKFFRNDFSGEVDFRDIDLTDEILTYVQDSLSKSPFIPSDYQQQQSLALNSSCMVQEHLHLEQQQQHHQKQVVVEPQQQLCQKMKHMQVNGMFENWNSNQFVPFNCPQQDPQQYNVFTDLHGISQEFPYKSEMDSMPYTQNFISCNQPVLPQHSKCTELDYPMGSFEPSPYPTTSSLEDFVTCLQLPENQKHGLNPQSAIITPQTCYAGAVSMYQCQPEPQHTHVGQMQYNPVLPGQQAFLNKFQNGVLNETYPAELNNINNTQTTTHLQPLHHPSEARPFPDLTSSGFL
Outline: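 AhR agonist activity is inferred from enhanced light output of a DRE-controlled firefly luciferase reporter in HepG2 cells, measured with ONE-Glo following 24 h treatment at 37C.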

[36] = molecular target: Peroxisome proliferator-activated receptor gamma (Homo sapiens) (UniProt P37231); test: qHTS assay to identify small molecule agonists of the peroxisome proliferator-activated receptor gamma (PPARg) signaling pathway (AID 743094; active = well fitted activation curve with a large enough effect in the signal ratio in the repeat runs, not every such curve was filed as active; the % refers to the signal ratio)
Sequence of Peroxisome proliferator-activated receptor gamma (Homo sapiens) (P37231 whole entry, looked up): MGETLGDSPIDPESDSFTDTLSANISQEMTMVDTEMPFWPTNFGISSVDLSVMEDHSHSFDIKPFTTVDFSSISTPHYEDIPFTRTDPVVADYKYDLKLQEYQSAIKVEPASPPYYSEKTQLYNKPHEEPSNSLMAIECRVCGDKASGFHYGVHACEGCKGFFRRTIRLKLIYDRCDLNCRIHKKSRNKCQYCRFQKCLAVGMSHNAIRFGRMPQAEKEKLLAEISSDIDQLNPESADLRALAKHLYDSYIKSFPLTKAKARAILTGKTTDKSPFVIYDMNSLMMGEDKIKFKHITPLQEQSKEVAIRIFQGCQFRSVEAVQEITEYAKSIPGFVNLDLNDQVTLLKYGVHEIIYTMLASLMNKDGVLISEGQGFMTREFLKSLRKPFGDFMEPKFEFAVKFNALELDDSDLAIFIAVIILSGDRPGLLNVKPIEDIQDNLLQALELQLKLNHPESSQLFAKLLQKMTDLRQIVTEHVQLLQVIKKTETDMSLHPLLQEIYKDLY
Outline: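 Agonist activity was taken from a beta-lactamase reporter (FRET substrate, 1 h at room temperature) in HEK293H cells carrying a PPARg UAS-bla construct. Compounds in DMSO were incubated 17 h at 37C after a 5 h cell pre-incubation.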

Measured: Potency

CC(=O)O[C@H]1C[C@H](O[C@H]2[C@@H](O)C[C@H](O[C@H]3[C@@H](O)C[C@H](OC4CC[C@@]5(C)C(CC[C@@H]6[C@@H]5CC[C@]5(C)[C@@H](C7=CC(=O)OC7)[C@@H](O)C[C@]65O)C4)O[C@@H]3C)O[C@@H]2C)O[C@H](C)[C@H]1O[C@@H]1O[C@H](CO)[C@@H](O)[C@H](O)[C@H]1O (some centres not stated)
active: [2] 376 nM | [3] 750 nM | [5] 944 nM | [14] 2390 nM | [15] 2110 nM | [16] 2660 nM | [17] 2660 nM | [18] 601 nM | [19] 4250 nM | [23] 379 nM
not listed: [28] | [29] | [30] | [31] | [32] | [33] | [34] | [35] | [36]
inactive: all other assays above

CCN(CC)CCNc1ccc(CNC=O)c2sc3ccc(OC)cc3c(=O)c12
inactive: [29]
active: [28] 39900 nM

COc1cc2c(N3CCN(C(=O)Nc4ccc(OC(C)C)cc4)CC3)ncnc2cc1OCCCN1CCCCC1
inactive: [29]

Clc1ccc([C@@H]2C[C@H]3CC[C@@H]2N3)cn1
not listed: [5] | [19] | [23] | [25] | [28] | [29]
inactive: all other assays above
